# Laboratory results published in PubChem BioAssay (NCATS).
# Records with an inconclusive call do not appear. Values without a mark were called inactive. Active and inactive are the calls of the source. Calls come from the whole dose curve; as a rule, active = well fitted cell-killing curve with a large enough effect; inconclusive = small, poorly fitted or top-dose-only effect; inactive = flat fitted curve, though single readings scatter.
# Assay: Cell Viability - LYMP2-014 (AID 983); note: nearly all actives have a fitted effect of over 50% in size;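 for activity change, negative = cytotoxicity: plate controls were DMSO only for no effect and 92 µM tetraoctylammonium bromide for full effect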
# Conditions: LYMP2-014 lymphoblastoid cells, viability qHTS; series mostly up to 92.2 µM; activity change, negative = cytotoxicity: at the top concentration
# Source text: NIH Chemical Genomics Center [NCGC]
# NIH Molecular Libraries Screening Centers Network [MLSCN]
# National Institutes of Environmental Health Sciences [NIEHS]
# National Toxicology Program [NTP]
# We have developed a 1536-well cell-based assay for quantitative high throughput screening (qHTS) against a number of cell lines to determine in vitro cytotoxicity of small molecules. This particular assay uses a human lymphoblastoid cell line (LYMP2-014) purchased from Coriell Institute for Medical Research.
# NCGC Assay Protocol Summary:
# The CellTiter-Glo luminescent cell viability assay (Promega) is a homogeneous method to measure the number of viable cells in culture. The end point readout of this assay is based on quantitation of intracellular ATP, an indicator of metabolic activity, using the luciferase reaction. Luciferase catalyzes the oxidation of beetle Luciferin to oxyluciferin and light in the presence of ATP. The luminescent signal is proportional to amount of ATP present.
# Using the CellTiter-Glo luminescent cell viability assay, the amount of cellular ATP was measured in the lymphoblastoid cell line with complete culture medium following compound treatment for 24 hours. The assay was performed in opaque white Kalypsys 1536-well plates. In the screen, tetraoctylammonium bromide was used as positive control. Library compounds were measured for their ability to cause acute toxicity in the cell line, as reflected by a decrease in intracellular ATP levels, in a concentration-dependent manner. […] AC50 values were determined from concentration-response data modeled with the standard Hill equation.
# qHTS protocol for CellTiter Glo lymphoblastoid cellular assay
# [Step] [Parameter] [Value] [Description]
# 1. Reagent; 5 uL; 2500 lymphoblastoid cells/well
# 2. Time; 5 hr; 37 C incubation
# 4. Controls; 23 nL; Tetraoctylammonium bromide 6.4pM to 92 uM
# 5. Time; 24 hr; 37 C incubation
# 6. Reagent; 5 uL; CellTiter Glo reagent
# 7. Time; 30 min; Room Temperature
# 8. Detection; Luminescence; Viewlux plate reader
# Keywords: cell viability, cytotoxicity, lymphoblastoid cell line, luminescence, NTPHTS, NTPHTS_NCGC, NIEHS, DSSTox, MLSMR, MLSCN, NIH Roadmap, qHTS, NCGC
# Potency is the fitted concentration of half-maximal effect.
Structure (SMILES),"activity change, negative = cytotoxicity [%]",Potency
S=C(NC1CCCCC1)NC1CCCCC1,-7.44,
CC(=O)CC(=O)Nc1ccccc1,-5.65,
C=CC1CO1 (stereo not given),-11.1,
CCCCOC(=O)COc1ccc(Cl)cc1Cl,-3.21,
N=C1C=CC(=C(c2ccc(N)cc2)c2ccc(N)cc2)C=C1,,7.94 µM (active)
CCCCCCCC/C=C\CCCCCCCC(=O)N(CCO)CCO,-13.1,
Nc1ccccc1O,1.59,
Cc1ccc(C(=O)O)cc1[N+](=O)[O-],4.6,
Oc1cc2c(cc1O)[C@H]1c3ccc(O)c(O)c3OC[C@@]1(O)C2,,39.8 µM (active)
Cc1ccc(N)cc1[N+](=O)[O-],-0.197,
C1CCCNCC1,-1,
COc1ccc([N+](=O)[O-])cc1N,6.07,
CC(CCC(=O)O)(c1ccc(O)cc1)c1ccc(O)cc1,3.88,
Nc1cc([N+](=O)[O-])ccc1O,3.15,
O=C(O)c1ccc([N+](=O)[O-])cc1,-1.51,
C=C1CC[C@H](O)C/C1=C/C=C1\CCC[C@]2(C)[C@@H]([C@H](C)CCCC(C)C)CC[C@@H]12,,50.1 µM (active)
O=CC(=O)c1ccccc1,-19.6,
Cc1c(N)cccc1Cl,-5.41,
c1ccc(Nc2cccc3ccccc23)cc1,-7.45,
c1cc2c3c(c1)ccc1cccc(c13)C2,-28.4,

Structure (SMILES),"activity change, negative = cytotoxicity [%]",Potency
COc1ccc(C(=O)Nc2ccccc2)cc1[N+](=O)[O-],-23.6,
Cc1cc2nc(N)sc2cc1C,-15.2,
OC1CCCCC1,-5.63,
Oc1ccc2c(c1)OCO2,-1.43,
O=C(Cl)c1ccc([N+](=O)[O-])cc1,1.49,
Cc1ccccc1OCC1CO1 (stereo not given),-7.9,
CC(C)(C)C(=O)C1C(=O)c2ccccc2C1=O,-25.9,
CCCCCCN,-3.23,
CN(C)c1ccc(Cc2ccc(N(C)C)cc2)cc1,8.04,
CCCCCCCCOc1ccc(C(=O)O)cc1,2.21,
CCNC(=S)NCC,-4.86,
c1ccncc1,2.23,
C/C(Cl)=C/CCl,-7.41,
Oc1c(Cl)cc(Cl)c(Cl)c1Cl,-3.13,
C[Si](C)(C)Cl,-5.14,
c1c[nH]cn1,-4.8,
Cc1cc(=O)oc2cc(O)cc(O)c12,1.23,
CC(=O)c1ccc(Cl)c(Cl)c1Cl,-7.18,
CCCCNCC,-4.67,
CC(=O)OC1CC(C)OC(C)O1 (stereo not given),5.94,
